# PostGolgi ctrl: growth of the yeast control strain, post-Golgi counter-screen | inhibition, % at 10 µM | efflux-deficient yeast background strain, growth absorbance A615, 16 h | 98,000 tested, 5% active
# MT1-MMP txn act: activates MT1-MMP transcription; HT1080 MT1-MMP promoter luciferase reporter, luminescence, overnight; stronger effect = higher value; activation factor at 10 µM; 86,000 tested, 0.16% active; AID 750;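 active means activation factor of at least 2 for MT1-MMP transcription at 10 µM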
# Measles CPE: protection of cells from measles virus; Measles virus-infected cells, CPE protection, absorbance; protection (pct of control), % at 4 µM; 140,000 tested, 1.5% active; AID 841; in the data active means protection mostly above about 24%, no sharp cut-off; inactive means mostly below about 26%
# PostGolgi yeast: growth inhibition of a yeast mutant, post-Golgi transport screen; inhibition, % at 10 µM; 98,000 tested, 0.9% active; post-Golgi transport phenotypic cell assay;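 further: yeast cells grown in 1536-well plates; yeast grown about 18 h at 30C before absorbance read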
# Hits are given with their value; . = inactive; / = not tested or not shown. Most compounds without a hit are left out; they make up all but 5.3% or so of the library. Unless noted, no stated cut-off is given here; in the data, active means inhibition above about 30%; inactive means the rest.
SMILES,PostGolgi ctrl,MT1-MMP txn act,Measles CPE,PostGolgi yeast
Cc1cc(Nc2ccccc2)nn1C(=O)c1ccccc1,.,.,.,.
OC(c1ccccc1)c1cccnc1 (configuration not stated),/,/,.,/
O=C(C1CCC1)N1CCC(c2nc3c(nnn3Cc3c(F)cccc3Cl)c(=O)[nH]2)CC1,.,.,40.9,.
O=c1[nH]c2ccc(S(=O)(=O)N3CCN(c4ccccc4F)CC3)cc2s1,31,.,.,.
Cc1nc(N)c(C#N)c(-c2ccccc2)c1C,31,.,.,.
C(#CCN1CCOCC1)COC(c1ccccc1)c1ccccc1,/,.,.,/
CCOC(=O)C1CCCN(C(=O)Cn2cccc2C(=O)c2ccccc2)C1 (configuration not stated),31,.,.,.
CC1CCC(C(C)C)C(OC(=O)CSc2nnc(N)s2)C1 (configuration not stated),32,.,.,.
CSc1cccc(NC(=O)Nc2ccccc2)c1,48,.,.,.
CC(C)NC(=O)c1ccc2c(=O)n(C3CCCC3)c(=S)[nH]c2c1,.,.,.,.
CCn1c(-c2cccnc2Cl)nc2cc(Cl)c(Cl)cc21,.,/,.,.
CCOC(=O)c1ccc(N=c2sc(C(=O)OC)cc(=O)n2Cc2ccco2)cc1,57,.,.,.
COC(=O)c1c(NC(=O)c2c(-c3ccccc3Cl)noc2C)sc2c1CCC2,33,.,.,.
Cc1ccc2oc(=O)c3c4cc(O)c(O)c(C)c4oc3c2c1,/,.,/,/
COc1ccc(C2=NN(C(=O)CSc3ncccn3)C(c3ccc(OC)cc3)C2)cc1 (configuration not stated),/,/,63.2,/
CC(C)COc1ccc(C(=O)CCN2CCCCC2)cc1,44,.,.,.
Cc1cccc(N2CCN(C(=O)c3c(C)nn(Cc4ccccc4Cl)c3C)CC2)c1C,37.6,/,.,.
CC1CN(C2CCN(S(=O)(=O)c3ccc4ccccc4c3)CC2)CC(C)O1 (configuration not stated),38,.,.,83
Cc1[nH]c(=O)c(C(=O)/C=C/c2ccccc2F)c2c1CCCC2,30,/,.,.
CCOC(=O)Cc1nnc(NC(=O)C(CC)Sc2nc(C)cc(C)n2)s1 (configuration not stated),.,/,.,.
COc1ccc(NC(=S)NCc2ccco2)c(OC)c1,.,/,.,.
Cc1ccc(C)c(NS(=O)(=O)c2ccc3c(c2)Cc2cc(S(=O)(=O)Nc4cc(C)ccc4C)ccc2-3)c1,/,/,.,/
COc1ccccc1-n1cnnc1SC1CCOC1=O (configuration not stated),.,.,.,.
CCC(CO)n1c(SCc2cc(=O)oc3cc(C)ccc23)nc2ccccc2c1=O (configuration not stated),47,.,.,41
CCc1cc(-c2n[nH]c(C)c2Oc2ccc(C(C)C)cc2)c(O)cc1O,87,.,.,.
SMILES,PostGolgi ctrl,MT1-MMP txn act,Measles CPE,PostGolgi yeast
O=C(NCCc1c[nH]c2ccccc12)c1cccnc1,.,/,74,.
CCOc1ccc(CNC(=O)CCCOc2cc(=O)n(C)c3ccccc23)cc1,.,.,.,.
O=C(CSCc1ccc(Cl)cc1)Nc1ccc2c(c1)OCCO2,.,/,.,.
O=C(NCC(c1cccnc1)N1CCN(c2ccc(F)cc2)CC1)C1CCCCC1 (configuration not stated),.,.,.,.
O=C(Nc1c2c(nc3c1CCC3)CCCC2)c1ccccn1,/,/,.,/
COC(=O)c1cnn(-c2nc3c(C)cccc3s2)c1C,.,/,.,.
CC(C)[C@H](NC(=O)Nc1cccc(Br)c1)C(=O)O,/,/,.,/
Cc1ccc(C(=O)NNC(=O)C2CCN(c3nccc(C)n3)CC2)cc1,.,/,.,.
CCCOc1ccc(/C=C/C(=O)NCc2ccccc2)cc1,/,/,.,/
O=C(CSc1ncnc2sc3c(c12)CCCC3)c1ccco1,46,.,46,.
COc1cc(OC)cc(C(=O)NN2CCCCC2)c1,.,/,.,.
CN(Cc1nc(-c2ccncc2)no1)S(=O)(=O)c1ccc(Br)cc1,31,.,.,.
Cc1ccc(N(Cc2ccc([N+](=O)[O-])cc2)C(=O)c2ccco2)cc1C,/,/,.,/
COc1ccc(C2CC(c3ccc4ccccc4c3)=NN2C(=O)CSc2ncccn2)cc1 (configuration not stated),/,/,.,/
CCCSc1nc2c(c(=O)n1CC)SC(C)C2 (configuration not stated),.,.,92.9,.
Cc1onc(-c2ccccc2)c1-c1nc2ccccc2c(=O)o1,32,.,.,.
Cc1ccc(N2C(=O)c3ccccc3C2Nc2ccccc2F)nc1 (configuration not stated),.,.,.,.
CCN(c1ccccc1)S(=O)(=O)c1ccc(Cl)c(NC(=O)Nc2ccc(Cl)cc2C#N)c1,/,/,.,/
O=C(NNS(=O)(=O)c1ccc(Cl)cc1)c1cc(-c2ccccc2)nc2ccccc12,/,/,.,/
O=C(CN(C(=O)CCC(=O)Nc1nccs1)c1ccc(F)cc1)NCc1ccco1,32,.,.,.
O=[N+]([O-])c1ccc(-c2nc(-c3cccs3)c(-c3cccs3)[nH]2)cc1,59.5,/,.,.
Cc1[nH]c2ccccc2c1C(=O)CSc1nc2ccccc2c(=O)n1CCCN1CCOCC1,36,/,.,.
NC(=O)N1CCN(C(=O)c2ccco2)CC1,.,/,.,.
Cc1ccc(OCCn2c(NC(=O)c3ccco3)nc3ccccc32)cc1,.,.,.,.
COc1ccc2c3c(cccc13)N(C)N=C2C,.,/,.,.
SMILES,PostGolgi ctrl,MT1-MMP txn act,Measles CPE,PostGolgi yeast
Cc1cc(O)ccc1Nc1nc(-c2sc(N)nc2C)cs1,.,.,.,.
Cc1cc(SCC(=O)Nc2cccc(S(=O)(=O)NC3=NCCCCC3)c2)c(C)cc1Br,/,/,28,/
Cc1cc(C(=O)CSc2n[nH]c(N)n2)c(C)n1-c1ccc2c(c1)OCO2,/,/,.,/
CCC(C)OC(=O)C1=C(C)NC2=C(C(=O)C(C(=O)OC)C(C)C2)C1c1ccc(N(C)C)cc1 (configuration not stated),.,/,58,.
CC(=O)Nc1ccc(C(=O)c2ccccc2)cc1,.,.,.,.
CCC(Sc1nc(C)cc(C)n1)C(=O)Nc1ccc(Cl)cn1 (configuration not stated),/,2,.,/
O=C(Nc1ccc2c(c1)OCO2)c1cnn2c(C(F)(F)F)cc(-c3ccco3)nc12,.,.,.,.
O=C(C1c2ccccc2Oc2ccccc21)N1CCN(c2ccc(Cl)cc2)CC1,37,.,.,.
CCOC(=O)c1c(CN2CCOCC2)n(-c2ccccc2)c2cc(Br)c(OC)cc12,54,.,.,.
Cc1ccc(Cl)cc1N1CCN(C(=O)c2cn(C)c(=O)c3c2c2ccccc2n3C)CC1,57,.,.,.
c1ccc(-c2ccccc2-c2nc(-c3ccncc3)no2)cc1,56,.,.,.
CCOC(=O)c1ccc(N=c2sc(C(=O)OC)cc(=O)n2CCCN2CCOCC2)cc1,.,.,.,.
COc1ccc2cc(C#N)c(N3CCN(Cc4nnnn4CCC(C)C)CC3)nc2c1,34,.,.,.

# Screens as filed in PubChem.
